From publication PMC11006913

How the values were obtained:
Test in all cases: PBM; 200 nM protein, PBS
Settings in all cases: dsDNA, one strand shown
PROP1 [1] = molecular target: PROP1 (Homo sapiens, UniProt O75360 56-141)
PROP1 [2] = molecular target: PROP1 (Homo sapiens, UniProt O75360 56-141, R99H)
PROP1 [3] = molecular target: PROP1 (Homo sapiens, UniProt O75360 56-141, F88S)
PROP1 (Homo sapiens, UniProt O75360 56-141, F88S), sequence (O75360 56-141 F88S): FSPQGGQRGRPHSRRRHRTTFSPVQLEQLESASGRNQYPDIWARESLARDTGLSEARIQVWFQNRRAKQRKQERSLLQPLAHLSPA

PROP1 (Homo sapiens, UniProt O75360 56-141, R99H), sequence (O75360 56-141 R99H): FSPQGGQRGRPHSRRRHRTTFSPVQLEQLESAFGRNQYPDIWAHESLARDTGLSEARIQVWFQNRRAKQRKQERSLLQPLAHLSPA
PROP1 (Homo sapiens, UniProt O75360 56-141), sequence (O75360 56-141): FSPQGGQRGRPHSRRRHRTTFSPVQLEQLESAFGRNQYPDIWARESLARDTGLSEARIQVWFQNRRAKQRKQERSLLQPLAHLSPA

| Sequence | binding signal (PROP1 [1]) | binding signal (PROP1 [2]) | binding signal (PROP1 [3]) |
| --- | --- | --- | --- |
| GCGGACGC | 6.53 upbm affinity estimate (log intensity, higher = more binding, comparable within an allelic series) | 6.66 upbm affinity estimate (log intensity, higher = more binding, comparable within an allelic series) | 6.56 upbm affinity estimate (log intensity, higher = more binding, comparable within an allelic series) |
| GCCATGGC | 6.94 upbm affinity estimate (log intensity, higher = more binding, comparable within an allelic series) | 6.8 upbm affinity estimate (log intensity, higher = more binding, comparable within an allelic series) | 6.74 upbm affinity estimate (log intensity, higher = more binding, comparable within an allelic series) |
| ATCTTAAC | 8.34 upbm affinity estimate (log intensity, higher = more binding, comparable within an allelic series) | 7.85 upbm affinity estimate (log intensity, higher = more binding, comparable within an allelic series) | 7.45 upbm affinity estimate (log intensity, higher = more binding, comparable within an allelic series) |
| CGCGTCCC | 6.69 upbm affinity estimate (log intensity, higher = more binding, comparable within an allelic series) | 6.77 upbm affinity estimate (log intensity, higher = more binding, comparable within an allelic series) | 6.52 upbm affinity estimate (log intensity, higher = more binding, comparable within an allelic series) |
| GGTGCACC | 6.54 upbm affinity estimate (log intensity, higher = more binding, comparable within an allelic series) | 6.58 upbm affinity estimate (log intensity, higher = more binding, comparable within an allelic series) | 6.7 upbm affinity estimate (log intensity, higher = more binding, comparable within an allelic series) |
| GGATGCAC | 6.71 upbm affinity estimate (log intensity, higher = more binding, comparable within an allelic series) | 6.74 upbm affinity estimate (log intensity, higher = more binding, comparable within an allelic series) | 6.83 upbm affinity estimate (log intensity, higher = more binding, comparable within an allelic series) |
| CTCTGGAA | 6.65 upbm affinity estimate (log intensity, higher = more binding, comparable within an allelic series) | 6.87 upbm affinity estimate (log intensity, higher = more binding, comparable within an allelic series) | 6.91 upbm affinity estimate (log intensity, higher = more binding, comparable within an allelic series) |
| AATTCAAC | 8.25 upbm affinity estimate (log intensity, higher = more binding, comparable within an allelic series) | 7.78 upbm affinity estimate (log intensity, higher = more binding, comparable within an allelic series) | 7.25 upbm affinity estimate (log intensity, higher = more binding, comparable within an allelic series) |
| CGCGGTCC | 6.77 upbm affinity estimate (log intensity, higher = more binding, comparable within an allelic series) | 6.82 upbm affinity estimate (log intensity, higher = more binding, comparable within an allelic series) | 6.49 upbm affinity estimate (log intensity, higher = more binding, comparable within an allelic series) |
| GGCATGAC | 6.69 upbm affinity estimate (log intensity, higher = more binding, comparable within an allelic series) | 6.75 upbm affinity estimate (log intensity, higher = more binding, comparable within an allelic series) | 6.7 upbm affinity estimate (log intensity, higher = more binding, comparable within an allelic series) |
| AATATGAA | 8.47 upbm affinity estimate (log intensity, higher = more binding, comparable within an allelic series) | 8.01 upbm affinity estimate (log intensity, higher = more binding, comparable within an allelic series) | 7.42 upbm affinity estimate (log intensity, higher = more binding, comparable within an allelic series) |
| CCTGTTAG | 8.32 upbm affinity estimate (log intensity, higher = more binding, comparable within an allelic series) | 8.15 upbm affinity estimate (log intensity, higher = more binding, comparable within an allelic series) | 7.19 upbm affinity estimate (log intensity, higher = more binding, comparable within an allelic series) |
| ATGCCAGC | 6.71 upbm affinity estimate (log intensity, higher = more binding, comparable within an allelic series) | 6.77 upbm affinity estimate (log intensity, higher = more binding, comparable within an allelic series) | 6.73 upbm affinity estimate (log intensity, higher = more binding, comparable within an allelic series) |
| GTCAGGAC | 6.88 upbm affinity estimate (log intensity, higher = more binding, comparable within an allelic series) | 6.96 upbm affinity estimate (log intensity, higher = more binding, comparable within an allelic series) | 6.86 upbm affinity estimate (log intensity, higher = more binding, comparable within an allelic series) |
| CGATGCCC | 6.76 upbm affinity estimate (log intensity, higher = more binding, comparable within an allelic series) | 6.86 upbm affinity estimate (log intensity, higher = more binding, comparable within an allelic series) | 6.71 upbm affinity estimate (log intensity, higher = more binding, comparable within an allelic series) |
| CACGACGA | 6.69 upbm affinity estimate (log intensity, higher = more binding, comparable within an allelic series) | 6.8 upbm affinity estimate (log intensity, higher = more binding, comparable within an allelic series) | 6.95 upbm affinity estimate (log intensity, higher = more binding, comparable within an allelic series) |
| AAGGGAGT | 6.58 upbm affinity estimate (log intensity, higher = more binding, comparable within an allelic series) | 6.7 upbm affinity estimate (log intensity, higher = more binding, comparable within an allelic series) | 6.82 upbm affinity estimate (log intensity, higher = more binding, comparable within an allelic series) |
| CCGGGCTA | 6.87 upbm affinity estimate (log intensity, higher = more binding, comparable within an allelic series) | 6.89 upbm affinity estimate (log intensity, higher = more binding, comparable within an allelic series) | 6.52 upbm affinity estimate (log intensity, higher = more binding, comparable within an allelic series) |
| AGGACACC | 6.84 upbm affinity estimate (log intensity, higher = more binding, comparable within an allelic series) | 6.77 upbm affinity estimate (log intensity, higher = more binding, comparable within an allelic series) | 6.75 upbm affinity estimate (log intensity, higher = more binding, comparable within an allelic series) |
| AATCTATA | 8.79 upbm affinity estimate (log intensity, higher = more binding, comparable within an allelic series) | 8.14 upbm affinity estimate (log intensity, higher = more binding, comparable within an allelic series) | 7.56 upbm affinity estimate (log intensity, higher = more binding, comparable within an allelic series) |
| CTCAGCGC | 6.82 upbm affinity estimate (log intensity, higher = more binding, comparable within an allelic series) | 6.86 upbm affinity estimate (log intensity, higher = more binding, comparable within an allelic series) | 6.88 upbm affinity estimate (log intensity, higher = more binding, comparable within an allelic series) |
